# Values joined by “and” are separate entries in the source; they are usually repeats but may differ in a detail not shown here. Equal values may be shown once. Records with an inconclusive call do not appear. Active and inactive are the calls of the source. Unless noted, the call rests on the fitted dose curve.
# Key:
# [1] = qHTS Assay for Lipid Storage Modulators (AID 1519); conditions: Drosophila S3 cells, BODIPY lipid droplet/cell ratio, laser cytometry, cells loaded with oleic acid; on activity change, negative = inhibition: on the % scale 0 is the no-effect control and ±100 the full control effect
# Summary of the method: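 Cells seeded at 5,000 per well were treated with compounds over a concentration series and loaded with oleic acid (400 uM, as added). Lipid droplet fluorescence (488 nm excitation, 500-530 nm channel) was read by laser-scanning cytometry and normalized to 20 uM Triacsin C.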
# [2] = Validation of Assay for Modulators of Lamin A Splicing (AID 1459; active means well fitted curve in the direction sought with a large enough effect in the signal ratio; the % refers to the signal ratio;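 further: cells exposed to compound for two days before reading; 0% is about no effect; ratio rise marks activators and ratio drop marks inhibitors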); conditions: Lamin A splicing dual RFP/GFP fluorescence reporter; series mostly up to 9.22 µM
# Summary of the method: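 Splicing correction read as GFP (500-530 nm) over DsRed2 (575-640 nm) object intensity after 48 h compound exposure of reporter HeLa S3 clones (600 cells/well, 2% FBS medium); ancitabine and cycloheximide titrations, 0.5% DMSO as vehicle.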
# [3] = molecular target: DNA repair nuclease/redox regulator APEX1 (Homo sapiens) (UniProt P27695); experiment: qHTS Validation Assay for Inhibitors of the Human Apurinic/apyrimidinic Endonuclease 1 (APE1) (AID 1705; active means well fitted curve in the direction sought with a large enough effect; an effect the other way counts as inactive or inconclusive;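 further: TAMRA fluorescence gain over two minutes as APE1 cuts a quenched THF abasic duplex; on the % scale 0 is the no-effect control and ±100 the full control effect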); conditions: purified APE1 endonuclease activity, fluorescence, titration; series mostly up to 57.1 µM
# Summary of the method: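 Activity read as rising fluorescence (598 nm emission, 525 nm excitation) from incision of a TAMRA/BHQ-2 duplex carrying a THF abasic site (50 nM). Compound and enzyme sat 15 min at RT before substrate start; signal change between first and third 60-s reads.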
# [4] = Counterscreen for APE1 Inhibitors: Fluorescent Dye Displacement Validation Assay (AID 1707; active means well fitted curve in the direction sought with a large enough effect; an effect the other way counts as inactive or inconclusive;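 further: plate controls were ThO with dsDNA and no compound for no effect and ThO without dsDNA for full effect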); conditions: fluorescent dye displacement from DNA; series mostly up to 57.1 µM
# Summary of the method: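 Assay buffer: Tris-HCl pH7.5 with 50mM NaCl, 2 mM MgCl2, 0.01% Tween-20. Dye 250 nM, duplex 50 nM final. Readout: decrease in ThO endpoint fluorescence, 480 nm excitation, 540 nm emission.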
# [5] = molecular target: Endonuclease 4 (Escherichia coli (strain K12)) (UniProt P0A6C1); experiment: Counterscreen for APE1 Inhibitors: qHTS Validation Assay for Inhibitors of Endonuclease IV (AID 1708; active means well fitted curve in the direction sought with a large enough effect; an effect the other way counts as inactive or inconclusive; further: on the % scale 0 is the no-effect control and ±100 the full control effect); conditions: E. coli endonuclease IV, DNA cleavage fluorescence; series mostly up to 57.1 µM
# Summary of the method: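 E. coli EndoIV at 2 nM final, preincubated 15 min at room temperature with compound, then 50 nM TAMRA/BHQ-2 THF abasic-site duplex added. Buffer: 50 mM Tris-HCl pH 7.5, 50 mM NaCl, 2 mM MgCl2, 1 mM DTT, 0.01% Tween-20. Kinetic fluorescence increase, third minus first read.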
# [6] = qHTS for differential inhibitors of proliferation of Plasmodium falciparum line 7G8 (AID 1815; active means well fitted curve in the direction sought with a large enough effect; an effect the other way counts as inactive or inconclusive;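 further: parasite growth measured after three days of incubation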; further: potency means the concentration at half of the fitted maximal effect;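 on activity change, negative = inhibition: plate controls were vehicle wells for no effect and reference inhibitor wells for full effect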); conditions: Plasmodium falciparum 7G8 proliferation inhibition; series mostly up to 28.7 µM
# [7] = qHTS for differential inhibitors of proliferation of Plasmodium falciparum line GB4 (AID 1816; active means well fitted curve in the direction sought with a large enough effect; an effect the other way counts as inactive or inconclusive;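 further: parasite growth measured after 72 h incubation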; further: potency means the concentration at half of the fitted maximal effect;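 on activity change, negative = inhibition: 0% = vehicle DMSO and -100% = reference inhibitor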); conditions: Potency: Plasmodium falciparum GB4 proliferation inhibition; series mostly up to 28.7 µM
# [8] = qHTS for differential inhibitors of proliferation of Plasmodium falciparum line 3D7 (AID 1876; active means well fitted curve in the direction sought with a large enough effect; an effect the other way counts as inactive or inconclusive;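 further: parasite growth measured after three days of culture; 0% = vehicle wells and -100% = reference inhibitor wells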); conditions: P. falciparum 3D7 proliferation inhibition; series mostly up to 28.7 µM
# [9] = qHTS for differential inhibitors of proliferation of Plasmodium falciparum line D10 (AID 1877; active means well fitted curve in the direction sought with a large enough effect; an effect the other way counts as inactive or inconclusive;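 further: parasites grown with compound for 72 h before DNA staining; plate controls were vehicle wells for no effect and reference inhibitor wells for full effect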); conditions: series mostly up to 28.7 µM
# [10] = qHTS for differential inhibitors of proliferation of Plasmodium falciparum line Dd2 (AID 1882; active means well fitted curve in the direction sought with a large enough effect; an effect the other way counts as inactive or inconclusive;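 further: plate controls were DMSO vehicle for no effect and 0.29 µM artemisinin for full effect; nearly all actives have a fitted effect of over 65% in size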); conditions: Potency: Plasmodium falciparum Dd2 proliferation inhibition; series mostly up to 28.7 µM
# Summary of the method: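 Dd2-infected erythrocytes (0.3% parasitemia, 2.5% hematocrit final) incubated with compound 72 h at 37 C, 5% CO2; lysed with saponin/Triton buffer containing SYBR Green I, incubated overnight in the dark, then read by fluorescence (485/535 nm). Normalized to 0.29 uM artemisinin and DMSO.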
# [11] = measured here: cell count channel max response
# [12] = measured here: lipid channel max response
# DNA repair nuclease/redox regulator APEX1 (Homo sapiens), sequence (P27695 whole entry, looked up): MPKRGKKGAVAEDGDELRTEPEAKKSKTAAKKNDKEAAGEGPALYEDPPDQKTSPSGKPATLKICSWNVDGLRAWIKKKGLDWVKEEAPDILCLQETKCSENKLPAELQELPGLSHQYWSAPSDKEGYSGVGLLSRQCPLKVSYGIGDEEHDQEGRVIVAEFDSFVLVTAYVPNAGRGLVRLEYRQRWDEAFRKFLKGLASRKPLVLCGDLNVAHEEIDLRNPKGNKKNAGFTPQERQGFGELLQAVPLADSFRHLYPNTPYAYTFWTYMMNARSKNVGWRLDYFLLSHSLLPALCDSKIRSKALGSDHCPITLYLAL
smiles,measurement,setting,value
CC(=O)Oc1cccc2c1C(=O)c1c(OC(C)=O)cc(C(=O)O)cc1C2=O,"activity change, negative = inhibition",[1]; at 57.5 µM (top of the series),13.8% (inactive)
same,max response,[1]; [11],25.9%
same,max response,[1]; [12],41.9%
CC1CCC(NC(=O)N(CCCl)N=O)CC1 (stereo not drawn),"activity change, negative = inhibition",[1]; at 57.5 µM (top of the series),0.815% (inactive)
same,max response,[1]; [11],10.3%
same,max response,[1]; [12],12.2%
CNC(=O)c1c(I)c(C(=O)NCC(=O)Nc2c(I)c(C(=O)O)c(I)c(C(=O)NCCO)c2I)c(I)c(N(C)C(C)=O)c1I,"activity change, negative = inhibition",[1]; at 25.7 µM (top of the series),-2.02% (inactive)
same,max response,[1]; [11],-4.35%
same,max response,[1]; [12],-10.2%
Cc1ncc(C[n+]2csc(CCO)c2C)c(N)n1,"activity change, negative = inhibition",[1]; at 25.7 µM (top of the series),-1.32% (inactive)
same,max response,[1]; [11],9.62%
same,max response,[1]; [12],7.5%
C=CC(C)(O)CC/C=C(\C)CCC=C(C)C (stereo not drawn),"activity change, negative = inhibition",[1]; at 57.5 µM (top of the series),0.625% (inactive)
same,max response,[1]; [11],5.67%
same,max response,[1]; [12],8.64%
CC(=O)[C@H]1CC[C@H]2[C@@H]3C=CC4=CC(=O)CC[C@@]4(C)[C@H]3CC[C@]12C,"activity change, negative = inhibition",[1]; at 25.7 µM (top of the series),-2.63% (inactive)
same,max response,[1]; [11],-13.1%
same,max response,[1]; [12],-17%
CCCOc1cc(N)ccc1C(=O)OCCN(CC)CC,"activity change, negative = inhibition",[1]; at 25.7 µM (top of the series),-0.11% (inactive)
same,max response,[1]; [11],-10.4%
same,max response,[1]; [12],-6.99%
CC1CCCC(C)N1NC(=O)c1ccc(Cl)c(S(N)(=O)=O)c1 (stereo not drawn),"activity change, negative = inhibition",[1]; at 57.5 µM (top of the series),2.67% (inactive)
same,max response,[1]; [11],17.3%
same,max response,[1]; [12],23.6%
CC(=O)Nc1ccc(OC(=O)c2ccccc2O)cc1,"activity change, negative = inhibition",[1]; at 57.5 µM (top of the series),5.77% (inactive)
same,max response,[1]; [11],14.6%
same,max response,[1]; [12],24.9%
O=c1[nH]c(=O)n([C@H]2C[C@H](O)[C@@H](CO)O2)cc1/C=C/Br,outcome,[2],inactive
same,outcome,[3],inactive
same,outcome,[4],inactive
same,outcome,[5],inactive
same,Potency,[6],inactive
same,Potency,[7],inactive
same,outcome,[8],inactive
same,outcome,[9],inactive
same,Potency,[10],inactive
Nc1nccs1,"activity change, negative = inhibition",[1]; at 57.5 µM (top of the series),6.96% (inactive)
same,max response,[1]; [11],-1.03%
same,max response,[1]; [12],14.6%
COc1cc(S(C)=O)ccc1-c1nc2ncccc2[nH]1 (stereo not drawn),"activity change, negative = inhibition",[1]; at 25.7 µM (top of the series),0.171% (inactive)
same,max response,[1]; [11],-21.2%
same,max response,[1]; [12],-18.4%
CC(=O)Oc1cccc(C(=O)O)c1OC(C)=O,"activity change, negative = inhibition",[1]; at 57.5 µM (top of the series),4.19% (inactive)
same,max response,[1]; [11],10.5%
same,max response,[1]; [12],12%
N#Cc1ccc2c(c1)N(CCCN1CCC(O)CC1)c1ccccc1S2,"activity change, negative = inhibition",[1]; at 57.5 µM (top of the series),6.36% (inactive)
same,max response,[1]; [11],2.04%
same,max response,[1]; [12],8.33%
CC1(C)S[C@@H]2[C@H](NC(=O)C3(N)CCCCC3)C(=O)N2[C@H]1C(=O)O,"activity change, negative = inhibition",[1]; at 25.7 µM (top of the series),-0.399% (inactive)
same,max response,[1]; [11],10.5%
same,max response,[1]; [12],9.76%
O=C1c2ccccc2C(=O)c2c1ccc(O)c2O,"activity change, negative = inhibition",[1]; at 57.5 µM (top of the series),15% (inactive)
same,max response,[1]; [11],2.35%
same,max response,[1]; [12],20.3%
Cc1cc(C)c(NC(=O)C[C@H](CC(=O)O)c2cccc3ccccc23)c(C(=O)N2CCC3(CCCC3)CC2)c1,outcome,[2],inactive
same,outcome,[3],inactive
same,outcome,[4],inactive
same,outcome,[5],inactive
same,Potency,[6],12.6 µM (active)
same,Potency,[7],11.2 µM (active)
CCSc1ccc2c(c1)N(CCCN1CCN(C)CC1)c1ccccc1S2,"activity change, negative = inhibition",[1]; at 25.7 µM (top of the series),-4.9% (inactive)
same,max response,[1]; [11],-20.1%
same,max response,[1]; [12],-23.8%
CCCc1nc(C(C)(C)O)c(C(=O)OCc2oc(=O)oc2C)n1Cc1ccc(-c2ccccc2-c2nn[nH]n2)cc1,"activity change, negative = inhibition",[1]; at 57.5 µM (top of the series),8.57% (inactive)
same,max response,[1]; [11],19.2%
same,max response,[1]; [12],29.3%
CC(=O)N=c1sc(S(N)(=O)=O)nn1C,"activity change, negative = inhibition",[1]; at 25.7 µM (top of the series),-5.24% (inactive)
same,"activity change, negative = inhibition",[1]; at 57.5 µM (top of the series),-1.51% (inactive)
same,max response,[1]; [11],-10.9% and 5.08%
same,max response,[1]; [12],-12.6% and 4.84%
N[C@H](CC(=O)O)C(=O)O,"activity change, negative = inhibition",[1]; at 57.5 µM (top of the series),-1.19% (inactive)
same,max response,[1]; [11],-13%
same,max response,[1]; [12],-12.9%
O=C(CCCCCCCCCCCCC1CCCC1)Nc1ccc(S(=O)(=O)c2ccc(NC(=O)CCCCCCCCCCCCC3CCCC3)cc2)cc1,"activity change, negative = inhibition",[1]; at 57.5 µM (top of the series),10% (inactive)
same,max response,[1]; [11],14.8%
same,max response,[1]; [12],25.4%
O=C(NCCNCC(O)COc1ccc(O)cc1)N1CCOCC1 (stereo not drawn),outcome,[2],inactive
same,"activity change, negative = inhibition",[1]; at 57.5 µM (top of the series),-2.06% (inactive)
same,max response,[1]; [11],-28.3%
same,max response,[1]; [12],-30.3%
same,outcome,[3],inactive
same,outcome,[4],inactive
same,outcome,[5],inactive
same,Potency,[6],inactive
same,Potency,[7],inactive
same,outcome,[8],inactive
same,outcome,[9],inactive
same,Potency,[10],inactive
O=C1NCCN1c1ncc([N+](=O)[O-])s1,"activity change, negative = inhibition",[1]; at 25.7 µM (top of the series),-0.923% (inactive)
same,max response,[1]; [11],0.859%
same,max response,[1]; [12],-3.74%
CC[C@H]1OC(=O)[C@H](C)[C@@H](O[C@H]2C[C@@](C)(OC)[C@@H](O)[C@H](C)O2)C(C)[C@@H](O[C@@H]2O[C@H](C)C[C@H](N(C)C)[C@@H]2O)[C@](C)(OC)C[C@@H](C)C(=O)[C@H](C)[C@@H](O)[C@]1(C)O (stereo partly drawn),"activity change, negative = inhibition",[1]; at 57.5 µM (top of the series),7.44% (inactive)
same,max response,[1]; [11],9.53%
same,max response,[1]; [12],18.8%
CN1C(=O)OC(C)(C)C1=O,"activity change, negative = inhibition",[1]; at 25.7 µM (top of the series),0.553% (inactive)
same,max response,[1]; [11],9.38%
same,max response,[1]; [12],10.6%
NC(N)=O,"activity change, negative = inhibition",[1]; at 57.5 µM (top of the series),6.91% (inactive)
same,max response,[1]; [11],16.8%
same,max response,[1]; [12],28%
Nc1ncnc2c1ncn2[C@H]1CC[C@@H](CO)O1,"activity change, negative = inhibition",[1]; at 57.5 µM (top of the series),1.8% (inactive)
same,max response,[1]; [11],3.29%
same,max response,[1]; [12],6.18%
Oc1ccc(/C=C/c2cc(O)cc(O)c2)cc1,"activity change, negative = inhibition",[1]; at 57.5 µM (top of the series),25.3% (inactive)
same,max response,[1]; [11],-23.2%
same,max response,[1]; [12],2.31%
same,outcome,[3],inactive
same,outcome,[4],inactive
same,outcome,[5],inactive
same,Potency,[6],inactive
same,outcome,[9],inactive
same,Potency,[10],inactive
CN1CCc2c(c3ccccc3n2Cc2ccccc2)C1,"activity change, negative = inhibition",[1]; at 25.7 µM (top of the series),-1.45% (inactive)
same,max response,[1]; [11],1.19%
same,max response,[1]; [12],1.48%
CC(C)c1nc(N(C)S(C)(=O)=O)nc(-c2ccc(F)cc2)c1/C=C/C(O)CC(O)CC(=O)O (stereo not drawn),"activity change, negative = inhibition",[1]; at 57.5 µM (top of the series),2.85% (inactive)
same,max response,[1]; [11],4.28%
same,max response,[1]; [12],9.26%

# From PubChem BioAssay (NCATS)
